Drawing on PubChem BioAssay (NCI), this text covers growth for 7 compounds.

This is part of a sample that, as a whole, favours compounds with a hit. Of some 83,000 tested, about 20% had one in any assay.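 Percent growth is the endpoint: 0 to 100 indicates growth inhibition (40 means 60% inhibition), 0 means no net growth, and negative values indicate cell death.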 Unmarked numbers belong to inactive results. Activity calls are given as the source filed them. How the source made its calls: active means growth percent below 10; inactive means the rest.

Common to all, as to test: NCI-60 one-dose screen, 48 h (100 = growth as untreated, 0 = no growth, -100 = all killed)
For test [1], the system named is NCI-H23 lung. The settings on record: 10 µM unless noted.
Test [2] concerns NCI-H226 lung. The settings on record: 10 µM unless noted.
Test [3] has as its system NCI-H322M lung. The settings on record: 10 µM unless noted.
Test [4] concerns HOP-62 NSCLC. The settings on record: 10 µM unless noted.
In test [5] the test system is NCI-H460 lung. The settings on record: 10 µM unless noted.
For test [6], the system named is HOP-92 NSCLC. The settings on record: 10 µM unless noted.
For test [7], the system named is NCI-H522 lung. The settings on record: 10 µM unless noted.
The subject of test [8] is A549/ATCC NSCLC. The settings on record: 10 µM unless noted.
The test system of test [9] is 786-0 renal. The settings on record: 10 µM unless noted.
The test system of test [10] is COLO 205 colon. The settings on record: 10 µM unless noted.
The subject of test [11] is DU-145 prostate. The settings on record: 10 µM unless noted.
The test system of test [12] is K-562 leukemia. The settings on record: 10 µM unless noted.
In test [13] the test system is MALME-3M melanoma. The settings on record: 10 µM unless noted.
For test [14], the system named is MDA-MB-231 breast. The settings on record: 10 µM unless noted.
For test [15], the system named is RXF 393 renal. The settings on record: 10 µM unless noted.
In test [16] the test system is SF-268 CNS. The settings on record: 10 µM unless noted.
For test [17], the system named is SF-295 CNS. The settings on record: 10 µM unless noted.
Test [18] concerns SF-539 CNS. The settings on record: 10 µM unless noted.
Test [19] deals with UACC-257 melanoma. The settings on record: 10 µM.
In test [20] the test system is M14 melanoma. The settings on record: 10 µM unless noted.

For the compound `O=C(CN1C(=O)S/C(=C\c2ccccc2)C1=O)Nc1ccc(C(=O)/C=C/c2cc3ccccc3nc2Cl)cc1`, the growth in test [1] was 59.3%; in [2], 92.2%; in test [3], 92.2%; in [4] it was 87.6%; in test [5], 88.3%; in test [6], 87.9%. Besides, the growth in test [7] is 73.3%; in [8], 88.6%; in test [9], 94.8%; in [10], 103%; in test [11], 91.4%; in test [12], 51.2%. Also, the growth in [13] is 91.1%; in [14], 90.2%; in test [15] it was 109%; in test [16] it was 81.8%; in test [17], 81%; in test [18] it was 90.8%. Further, the growth in test [19] is 71.3%; in test [20], 78.8%.

As for `COc1cc([C@H]2OC[C@H]3[C@@H]2CO[C@@H]3c2ccc(O)c(OC)c2)ccc1O`, the growth is 86.3% in [1]; 86% in test [2]; 91.7% in [3]; 81.2% in [4]; 90.3% in [5]; 91.8% in test [6]. Moreover, the growth in [7] is 75.8%; in [8], 95.1%; in test [9], 101%; in test [10], 86.9%; in [11], 94.8%; in test [12], 99.4%. Also, the growth in [13] is 106%; in test [14] it was 65.2%; in [15], 76.2%; in [16], 91.1%; in test [17], 108%; in [18], 91.1%. For the same compound, the growth is 113% in [19] and 102% in test [20].

Take `NC(=O)c1c(NC(=O)c2cccc(OC(F)(F)F)c2)sc2c1CCC(=O)C2`: the growth in test [1] was 25.8%; in test [2], 80.1%; in test [3], 110%; in [4], 102%; in test [5], 96.6%; in test [6], 71.6%. For the same compound, the growth is 20.6% in test [7]; 74.7% in test [8]; 89.4% in test [9]; 85.7% in [10]; 107% in test [11]; 13.5% in [12]. Moreover, the growth in [13] is 81.3%; in [14], 63.3%; in test [15], 36.4%; in test [16], 55.7%; in test [17] it was 46.1%; in [18], 25.7%. In addition, the growth in test [19] was 81.8%; in test [20] it was 37.6%.

Regarding `CCOC(=O)Nc1ccc(-c2nc(-c3cccc(O)c3)c(-c3ccnc(Br)c3)[nH]2)cc1`, the growth in test [1] is 31%; in test [2], 40.6%; in test [3] it was 54.7%; in [4], 25.2%; in [5], 37.6%; in test [6] it was 38.3%. Also, the growth in [7] was 25.1%; in test [8] it was 16%; in test [9], 20.5%; in [10], 43.6%; in test [11], 57.7%; in [12], 12.5%. For the same compound, the growth in test [13] is 32.4%; in test [14], 39.3%; in test [15], -9.56% (active); in [16], 39.9%; in test [17], -14% (active); in [18], 38.2%. For the same compound, the growth in [19] is 38.7%; in test [20], 35.1%.

With `CNC(=O)c1cc(Oc2ccc3nc(NC(=O)c4cc(C)cc(C)c4)sc3c2)ccn1`, the growth in test [1] is 97.2%; in test [2] it was 75%; in test [3], 103%; in test [4], 98.6%; in test [5], 93.1%; in [6], 9.05% (active). In addition, the growth in [7] is 84.2%; in test [8] it was 89.7%; in test [9], 59%; in test [10], 85.4%; in test [11] it was 93.5%; in test [12], 50%. For the same compound, the growth in test [13] was 87.7%; in test [14], 84.6%; in test [15], 69.2%; in [16], 82.4%; in test [17], 65%; in test [18], 85.6%. Besides, the values for the growth in test [19] and in test [20] were 89.1% and 53.6%, respectively.

Regarding `C[C@H]1[C@H](C)CC[C@]2(COC(=O)c3cccnc3)CC[C@]3(C)C(=CC[C@@H]4[C@@]5(C)CCCNC(C)(C)[C@@H]5CC[C@]43C)[C@H]12`, the growth was 70% in [1]; 78.1% in test [2]; 88.3% in test [3]; 99.8% in [4]; 65.1% in test [5]; 67.5% in [6]. Further, the growth was 82.9% in [7]; 78.6% in [8]; 70.7% in test [9]; 43.9% in test [10]; 84.4% in [11]; 14.3% in [12]. For the same compound, the growth in test [13] is 59.9%; in test [14], 79.3%; in test [15], 81.9%; in test [16], 76.3%; in test [17] it was 73.3%; in test [18], 78.8%. For the same compound, the values for the growth in [19] and in [20] were 65.7% and 79.1%, respectively.

`CCOP(=O)(OCC)OC[C@]12CCC(C)(C)C[C@H]1C1=CC[C@@H]3[C@@]4(C)C/C(=C\c5cccnc5)[C@H](OP(=O)(OCC)OCC)C(C)(C)[C@@H]4CC[C@@]3(C)[C@]1(C)CC2`: the growth in test [1] is 18.3%; in [2], 34.2%; in [3] it was 61.1%; in [4], 36.8%; in test [5] it was 10.8%; in test [6], -1.51% (active). Moreover, the growth in test [7] was 19.8%; in [8] it was 16.3%; in [9], 36.2%; in [10], -5.36% (active); in [11] it was 30.7%; in [12], 9.94% (active). Besides, the growth in test [13] was 19.5%; in test [14], 44.8%; in test [15], 58%; in [16], 46.1%; in test [17] it was 26.7%; in [18] it was 37%. In addition, the growth was 23.7% in test [19] and 34.6% in [20].
